In PubChem BioAssay (EPA / NIEHS) one finds outcome and AC50 data, which are given here for 5 compounds.

Read-out in assay [1]: Tissue Factor, F3 (gene 2152)
In words: BSK_CASM3C_TissueFactor: BioMAP Diversity Plus: CASM3C Assay for Tissue Factor Biomarker Activity (AID 2283052).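 Also: cell surface tissue factor protein level read by ELISA.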 To be noted: primary human coronary artery smooth muscle cells; actives raise or lower the signal.

Read-out in assay [2]: Interferon-gamma inducible Protein 10 (IP10), CXCL10 (gene 3627)
In words: BSK_hDFCGF_IP10: BioMAP Diversity Plus: hDFCGF Assay for Interferon-gamma inducible Protein 10 (IP10) Biomarker Activity (AID 2283053). To be noted: primary human foreskin fibroblasts; actives raise or lower the signal. The procedure, abridged: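 Cells: human dermal foreskin fibroblasts. Exposure: 24 h post-dosing. Detection: IP-10 ELISA, with values expressed against DMSO controls and fitted in both directions.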

Read-out in assay [3]: Urokinase-type plasminogen activator receptor (uPAR), PLAUR (gene 5329)
Kind of assay: BSK_CASM3C_uPAR: BioMAP Diversity Plus: CASM3C Assay for Urokinase-type plasminogen activator receptor (uPAR) Biomarker Activity (AID 2283054).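 Also: cell-surface uPAR protein level quantified by ELISA.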 As to conditions: primary human coronary artery smooth muscle cells; actives raise or lower the signal.

Read-out in assay [4]: Vascular cell adhesion molecule 1 (VCAM1), VCAM1 (gene 7412)
Kind of assay: BSK_CASM3C_VCAM1: BioMAP Diversity Plus: CASM3C Assay for Vascular cell adhesion molecule 1 (VCAM1) Biomarker Activity (AID 2283055).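 Also: VCAM-1 protein level quantified by ELISA on the cells.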 To be noted: primary human coronary artery smooth muscle cells; actives raise or lower the signal.

Read-out in assay [5]: Collagen III, COL3A1 (gene 1281)
Kind of assay: BSK_hDFCGF_CollagenIII: BioMAP Diversity Plus: hDFCGF Assay for Collagen III Biomarker Activity (AID 2283056). To be noted: primary human foreskin fibroblasts; actives raise or lower the signal. The procedure, abridged: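 ELISA read-out of collagen III from human skin fibroblast cultures sampled 24 h post-dosing. Values were derived by bidirectional fitting relative to the DMSO vehicle control.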

Read-out in assay [6]: Epidermal growth factor receptor (EGFR), EGFR (gene 1956)
Kind of assay: BSK_hDFCGF_EGFR: BioMAP Diversity Plus: hDFCGF Assay for Epidermal growth factor receptor (EGFR) Biomarker Activity (AID 2283057). As to conditions: primary human foreskin fibroblasts; actives raise or lower the signal. The procedure, abridged: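 Dosing human primary skin fibroblasts, then measuring surface EGFR by ELISA at 24 h, gives the endpoint; gains and losses relative to DMSO were fitted in both directions.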

Read-out in assay [7]: Interleukin-8 (IL8), CXCL8 (gene 3576)
Kind of assay: BSK_hDFCGF_IL8: BioMAP Diversity Plus: hDFCGF Assay for Interleukin-8 (IL8) Biomarker Activity (AID 2283058). To be noted: primary human foreskin fibroblasts; actives raise or lower the signal. A digest of the protocol:
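Cells used are human skin primary fibroblasts. Chemical is added, cultures run 24 h, then IL-8 is quantified by ELISA, and gain or loss versus DMSO control is fitted in both directions.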

A short description of assay [8]: BSK_hDFCGF_Proliferation: Cell Proliferation Assessment in the BioMAP Diversity Plus: hDFCGF Assay (AID 2283059).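 Also: curves fitted for both rise and fall of signal versus DMSO baseline.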 As to conditions: primary human foreskin fibroblasts. The procedure, abridged:
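Sub-confluent human foreskin fibroblast cultures receive test chemical […]. Relative cell number is quantified by sulforhodamine B staining (0.1%, after 10% TCA fixation) at 560 nm, with bidirectional fitting referenced to DMSO.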

Read-out in assay [9]: Macrophage colony-stimulating factor (MCSF), CSF1 (gene 1435)
Kind of assay: BSK_hDFCGF_MCSF: BioMAP Diversity Plus: hDFCGF Assay for Macrophage colony-stimulating factor (MCSF) Biomarker Activity (AID 2283060). To be noted: primary human foreskin fibroblasts; actives raise or lower the signal. A digest of the protocol: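 Primary human foreskin fibroblasts dosed with chemical; 24 h later, M-CSF quantified by ELISA; curves fitted in both directions vs DMSO negative control.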

A short description of assay [10]: BSK_hDFCGF_SRB: Viability Assessment in the BioMAP Diversity Plus: hDFCGF Assay (AID 2283061).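 Also: cells exposed to compound for 24 h before the read.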 To be noted: primary human foreskin fibroblasts. A digest of the protocol: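 Readout is SRB absorbance at 560 nm, reflecting total protein in parallel cultures of human foreskin fibroblasts harvested 24 h after chemical dosing. Activity was fitted bidirectionally relative to DMSO.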

Read-out in assay [11]: TIMP metallopeptidase inhibitor 1 (TIMP1), TIMP1 (gene 7076)
In words: BSK_hDFCGF_TIMP1: BioMAP Diversity Plus: hDFCGF Assay for TIMP metallopeptidase inhibitor 1 (TIMP1) Biomarker Activity (AID 2283062). As to conditions: primary human foreskin fibroblasts; actives raise or lower the signal. A digest of the protocol: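 Human skin fibroblasts (primary), hDFCGF system; compound exposure 24 h; TIMP-1 by ELISA; bidirectional fit vs DMSO negative control; overt cytotoxicity by SRB in parallel wells.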

Read-out in assay [12]: Monokine induced gamma interferon (MIG), CXCL9 (gene 4283)
Kind of assay: BSK_hDFCGF_MIG: BioMAP Diversity Plus: hDFCGF Assay for Monokine induced gamma interferon (MIG) Biomarker Activity (AID 2283063). To be noted: primary human foreskin fibroblasts; actives raise or lower the signal. A digest of the protocol: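 Chemicals were added to primary human foreskin fibroblast cultures, which were sampled 24 h later. MIG levels were then quantified by ELISA and responses fitted in both directions relative to DMSO.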

Read-out in assay [13]: Matrix Metallopeptidase 1 (MMP1), MMP1 (gene 4312)
Kind of assay: BSK_hDFCGF_MMP1: BioMAP Diversity Plus: hDFCGF Assay for Matrix Metallopeptidase 1 (MMP1) Biomarker Activity (AID 2283064). As to conditions: primary human foreskin fibroblasts; actives raise or lower the signal. The procedure, abridged:
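ELISA read-out of MMP1 from human foreskin fibroblasts (primary skin cells), 24 h post-dose. Gain or loss of signal was fitted bidirectionally versus DMSO negative control; cytotoxicity was checked by SRB in parallel cultures.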

Read-out in assay [14]: Vascular cell adhesion molecule 1 (VCAM1), VCAM1 (gene 7412)
Kind of assay: BSK_hDFCGF_VCAM1: BioMAP Diversity Plus: hDFCGF Assay for Vascular cell adhesion molecule 1 (VCAM1) Biomarker Activity (AID 2283065).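 As to AC50: VCAM-1 protein level quantified by ELISA after 24 h chemical exposure.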 As to conditions: primary human foreskin fibroblasts; actives raise or lower the signal. The procedure, abridged: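 Human foreskin fibroblast primary cells, chemical exposure 24 h; VCAM-1 by ELISA; bidirectional fit, DMSO = negative control/baseline.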

Read-out in assay [15]: Plasminogen activator inhibitor-1 (PAI1), SERPINE1 (gene 5054)
In words: BSK_hDFCGF_PAI1: BioMAP Diversity Plus: hDFCGF Assay for Plasminogen activator inhibitor-1 (PAI1) Biomarker Activity (AID 2283066). To be noted: primary human foreskin fibroblasts; actives raise or lower the signal. The procedure, abridged: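 Fibroblasts from human foreskin were treated with test chemical. After 24 h, PAI-1 was measured by ELISA. Activity was fitted in both directions relative to DMSO.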

Read-out in assay [16]: Intercellular Adhesion Molecule 1 (ICAM1), ICAM1 (gene 3383)
Kind of assay: BSK_KF3CT_ICAM1: BioMAP Diversity Plus: KF3CT Assay for Intercellular Adhesion Molecule 1 (ICAM1) Biomarker Activity (AID 2283067). As to conditions: primary human keratinocytes with fibroblasts; actives raise or lower the signal. The procedure, abridged:
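ICAM-1 levels are measured by ELISA 24 h after dosing a primary human co-culture of keratinocytes and foreskin fibroblasts. Activity in either direction is fitted relative to DMSO vehicle.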

Read-out in assay [17]: Interferon-gamma inducible Protein 10 (IP10), CXCL10 (gene 3627)
In words: BSK_KF3CT_IP10: BioMAP Diversity Plus: KF3CT Assay for Interferon-gamma inducible Protein 10 (IP10) Biomarker Activity (AID 2283068). To be noted: primary human keratinocytes with fibroblasts; actives raise or lower the signal. A digest of the protocol:
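ELISA read-out of IP-10 after 24 h chemical dosing of human skin primary co-culture (keratinocytes, foreskin fibroblasts). Gain or loss of signal relative to DMSO, bidirectional curve fit.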

Assay [18] can be described thus: BSK_KF3CT_SRB: Viability Assessment in the BioMAP Diversity Plus: KF3CT Assay (AID 2283069).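 Also: total protein by sulforhodamine B staining as a cytotoxicity measure; read 24 h after compound addition; fitted for both signal gain and loss against DMSO baseline.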 To be noted: primary human keratinocytes with fibroblasts. A digest of the protocol:
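SRB read-out at 560 nm (0.1% stain, TCA-fixed cells) gauges overt cytotoxicity in a human skin keratinocyte–fibroblast co-culture 24 h post-dosing. Signal change was fitted bidirectionally relative to DMSO control.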

Read-out in assay [19]: Interleukin-1 alpha (IL1a), IL1A (gene 3552)
In words: BSK_KF3CT_IL1a: BioMAP Diversity Plus: KF3CT Assay for Interleukin-1 alpha (IL1a) Biomarker Activity (AID 2283070). To be noted: primary human keratinocytes with fibroblasts; actives raise or lower the signal. The procedure, abridged:
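Primary skin co-culture (keratinocytes, foreskin fibroblasts), 24 h exposure; ELISA for IL-1a; bidirectional curve fit vs DMSO.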

Read-out in assay [20]: TIMP metallopeptidase inhibitor 2 (TIMP2), TIMP2 (gene 7077)
Kind of assay: BSK_KF3CT_TIMP2: BioMAP Diversity Plus: KF3CT Assay for TIMP metallopeptidase inhibitor 2 (TIMP2) Biomarker Activity (AID 2283071). To be noted: primary human keratinocytes with fibroblasts; actives raise or lower the signal. A digest of the protocol:
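Chemicals were dosed onto human skin primary co-cultures of keratinocytes and foreskin fibroblasts, and TIMP-2 was measured by ELISA after 24 hours. Activity in either direction was fitted relative to DMSO.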

Calls of active or inactive are those of the source. The calls were made as follows: active = hit-call score of the fitted dose curve at least 0.9, where 1 is the maximum; inactive = score below 0.9.

For the compound `C[C@H]1[C@H](c2ccc(Cl)cc2)SC(=O)N1C(=O)NC1CCCCC1`, the outcome in assay [1], in assay [3], in assay [4], in assay [6], in assay [7] and in [11] was inactive. In addition, the result in [12], in [14], in assay [15], in assay [16], in assay [17] and in [18] was inactive. The result in [19] was inactive. For the same compound, the AC50 (usually the concentration at which the activity in the assay is half-maximal) in assay [2] is 20 µM (active); in [5], 5.46 µM (active); in [8], 9.3 µM (active); in assay [9] it was 9.15 µM (active); in assay [10] it was 8.97 µM (active); in [13], 5.43 µM (active).
In the case of `O=C(Nc1ccccc1)Nc1cnns1`, the outcome in assay [1], in assay [2], in assay [3], in [4], in assay [5] and in assay [6] was inactive. Also, the outcome in assay [7], in [8], in assay [9], in assay [10], in assay [11] and in [12] was inactive. In addition, the result in assay [13], in assay [14], in assay [15], in assay [16], in assay [17] and in assay [18] was inactive. In [19], the outcome was inactive.
In the case of `CN1CSC(=S)N(C)C1`, the outcome in assay [1], in assay [3], in assay [5], in assay [6], in assay [7] and in assay [10] was inactive. Further, the result in [11], in assay [13], in assay [16], in [17], in assay [18] and in assay [19] was inactive. Further, in [20], the result was inactive. Also, the AC50 is 16 µM (active) in assay [2]; 20 µM (active) in [4]; 13.5 µM (active) in assay [8]; 10.6 µM (active) in assay [9]; 14.1 µM (active) in assay [12]; 9.28 µM (active) in assay [14]. The half-maximal activity concentration (AC50) in assay [15] is 24.2 µM (active).
Consider `CNC(=O)Oc1ccccc1OC(C)C`, for which the outcome in assay [1], in assay [2], in [3], in [4], in assay [5] and in [6] was inactive. For the same compound, the result in assay [7], in assay [8], in assay [9], in [10], in assay [11] and in assay [12] was inactive. Also, the result in [14], in assay [15], in assay [16], in assay [17], in [18] and in assay [20] was inactive. Besides, the AC50 is 2.38 µM (active) in [13] and 0.987 µM (active) in [19].
In the case of `COC(=O)c1ccccc1S(=O)(=O)NC(=O)Nc1nc(C)nc(OC)n1`, the result in assay [1], in assay [2], in [3], in assay [4], in [5] and in assay [6] was inactive. In addition, the result in assay [7], in [8], in assay [9], in [10], in assay [11] and in assay [12] was inactive. Further, the outcome in assay [13], in assay [14], in [15], in assay [16], in [17] and in assay [18] was inactive. The outcome in [19] and in assay [20] was inactive.
